We go through 88 molecules from PubChem BioAssay AID463193 (University of Pittsburgh Molecular Library Screening Center, 2010).

Structures are written as SMILES. Hit rate of the full screen: of about 190,000 compounds, about 1,900 (1%) were called active. The sample holds actives, similar compounds and a random draw of the others, so the mix is not that of the screen.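 Rule for the calls: active = percentage of spot-positive cells more than 3 SD above its plate mean, without a fluorescence outlier flag or 80% toxicity; inconclusive = no clear call, values can overlap the other calls; inactive = the rest.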

A short description of the assay: GFP-LC3 puncta formation changes – imaging, high-content, MEF GFP-LC3, primary screen (AID 463193).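 For % cells with GFP-LC3 spots: spot-positive cell cutoff set from DMSO-treated cells.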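 For toxicity: cell loss after 18 h compound exposure.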 The settings on record: autophagy, at 10 µM; % cells with GFP-LC3 spots: stronger effect = higher value; toxicity: measured here: cell loss, nuclei count.
As for `Cc1ncoc1C(=O)NCCC(c1ccccc1)c1ccccc1`, the % cells with GFP-LC3 spots was 18% (inactive) and the toxicity is 11.5%.
The corresponding values for `CC(Nc1nc(N2CCCC2)nc2ccccc12)c1ccccc1` (stereo unspecified) are 13.8% (active) and -2.79%.
The corresponding values for `C=CCOc1c(Br)cc(/C=N\n2nnnc2N)cc1OC` are 6.77% (inactive) and 29%.
For the molecule `COc1ccc(CN2CN(C3CCCC3)CSC2=S)cc1`, the % cells with GFP-LC3 spots was 6.4% (inactive) and the toxicity came to -8.41%.
The corresponding values for `COc1ccc(C(c2nnnn2Cc2cccs2)N2CCN(c3ccccc3)CC2)cc1OC` (stereo unspecified) are 10.1% (active) and 46.3%.
Turning to `CCOc1ccccc1C(=O)NCc1ccco1`, the % cells with GFP-LC3 spots is 3.98% (inactive) and the toxicity is -2.98%.
As to `c1cc(-n2cnnn2)ccc1NC1=NCCC1`, the % cells with GFP-LC3 spots is 12.1% (active) and the toxicity was -6.55%.
The corresponding values for `CN(C)c1ccc(NC(=O)CSc2n[nH]c(-c3ccco3)n2)cc1` are 5.18% (inactive) and -4.21%.
The corresponding values for `CC(Sc1nc2ccccc2c(=O)n1Cc1ccco1)C(=O)c1ccccc1` (stereo unspecified) are 11.8% (inactive) and -5.88%.
Turning to `CCOC(=O)c1cc(NC(=O)c2ccc(Cl)cc2)c(=O)oc1-c1ccccc1`, the % cells with GFP-LC3 spots is 15.9% (active) and the toxicity came out at -0.561%.
In the same order, the values of `Cc1cc(C)c2c(n1)nn1c(-n3ccnc3)cc(C)nc21` are 2.18% (inactive) and 8.53%.
In the case of `Cc1ccc(NC(=O)CN(C)Cc2ccc(F)cc2)c([N+](=O)[O-])c1`, the % cells with GFP-LC3 spots was 5.2% (inactive) and the toxicity is 3.98%.
The corresponding values for `COCCNC(=O)Cn1cc2c(n1)CCCCC2` are 4.61% (inactive) and -6.66%.
Consider `COc1ccc(NC(=O)N2CCC(Cc3ccccc3)CC2)cc1`, for which the % cells with GFP-LC3 spots is 5.76% (inactive) and the toxicity worked out at -6.26%.
In the same order, the values of `O=c1cc(-c2ccccc2)[nH]c2cc(F)ccc12` are 3.89% (inactive) and -7.91%.
In the same order, the values of `COc1ccc(CC(=O)Nc2ccc(C(=O)NC(C)(C)C)cc2)cc1` are 6.06% (inactive) and -0.0115%.
On to `CCN(CC)S(=O)(=O)c1cc([N+](=O)[O-])ccc1NNC(=O)Nc1ccccc1`, for which the % cells with GFP-LC3 spots was 2.34% (inactive) and the toxicity amounted to -10.5%.
The corresponding values for `COc1ccc(NC(=S)NCC2CCN(c3ccc(OC)cc3)C2)cc1` (stereo unspecified) are 6.08% (inactive) and 8.9%.
The corresponding values for `CC(=O)NC1=NN(C(C)=O)C(C)(c2ccc(Cl)s2)S1` (stereo unspecified) are 21.9% (active) and 54.1%.
Take `CCCOc1ccc(NC(=O)C2OC3OC(C)(C)OC3C3OC(C)(C)OC23)cc1` (stereo unspecified): the % cells with GFP-LC3 spots is 19.1% (active) and the toxicity came to -25.3%.
As for `CCn1nc(C)c(/C=N/NC(=O)Cc2ccc(Cl)cc2)c1C`, the % cells with GFP-LC3 spots is 4.23% (inactive) and the toxicity stood at 8.44%.
The corresponding values for `COCCN(Cc1nc(-c2ccc(C(F)(F)F)cc2)no1)C(C)C` are 9.15% (inactive) and 9.9%.
Turning to `CCc1ccc2c(c1)C1(NN=C(c3ccccc3)S1)C(=O)N2` (stereo unspecified), the % cells with GFP-LC3 spots is 24.9% (active) and the toxicity is 40.3%.
On to `CCOC(=O)N1CCN(C(=O)CSc2nc(C)nc3c2c(=O)n(C)c(=O)n3C)CC1`, for which the % cells with GFP-LC3 spots is 12.3% (inactive) and the toxicity was 3.6%.
The corresponding values for `CCc1nnc(NC(=O)/C=C/c2ccc(C)o2)s1` are 3.65% (inactive) and 1.45%.
Regarding `O=C(Nc1cccc([N+](=O)[O-])c1)Nc1ccc(Cl)cn1`, the % cells with GFP-LC3 spots is 1.56% (inactive) and the toxicity was 15.9%.
On to `COc1ccc(-c2cc(C(F)(F)F)nc(SCCC(=O)NCc3ccco3)n2)cc1`, for which the % cells with GFP-LC3 spots is 14.8% (inactive) and the toxicity was 0.225%.
With `COC(=O)c1sc(N)c(C(=O)OC)c1COC(=O)CNS(=O)(=O)c1ccc(C)cc1`, the % cells with GFP-LC3 spots is 2.17% (inactive) and the toxicity turned out to be -4.43%.
In the same order, the values of `O=C(CSc1cccc2cccnc12)N/N=C/c1cccnc1` are 16.6% (inactive) and 24.2%.
In the same order, the values of `CCOC12CC(C)(C)CC(C)(CC3=C1C(=O)CC(C)(C)C3)C2` (stereo unspecified) are 4.26% (inactive) and 3.51%.
In the same order, the values of `O=C1/C(=C\c2cccnc2)CN(Cc2ccccc2)C/C1=C\c1cccnc1` are 52.1% (active) and -17.6%.
Take `CC(C)[C@H](NC(=O)c1ccc(F)cc1)C(=O)OCC(=O)NC(=O)c1cccn1C`: the % cells with GFP-LC3 spots is 10.6% (inactive) and the toxicity worked out at -0.516%.
In the case of `O=C(Cn1cnc2c(nnn2Cc2ccc(F)cc2)c1=O)NCc1ccc2c(c1)OCO2`, the % cells with GFP-LC3 spots is 2.36% (inactive) and the toxicity was -2.24%.
Regarding `O=C(CSc1nc(-c2ccco2)cc(C(F)(F)F)n1)N1CCc2ccccc2C1`, the % cells with GFP-LC3 spots was 0.274% (inactive) and the toxicity came out at -3.54%.
In the same order, the values of `CCOC(=O)C1CCCN(C(=O)c2cncc(Br)c2)C1` (stereo unspecified) are 9.51% (inactive) and 4.79%.
In the same order, the values of `C=CCC(C(=O)c1ccccc1)[N+](C)(C)CC=C` (stereo unspecified) are 2.53% (inactive) and -14.3%.
Regarding `COc1ccc(Nc2cc(C)nc(-n3nc(C)cc3C)n2)cc1`, the % cells with GFP-LC3 spots is 1.92% (inactive) and the toxicity is 48.3%.
The corresponding values for `COc1ccc(-c2nc(N)sc2C2(O)C(=O)Nc3c(Br)cc(F)cc32)cc1OC` (stereo unspecified) are 1.66% (inactive) and -1.9%.
The corresponding values for `COc1ccc(C(=O)OCC(=O)NCC2CCCO2)cc1[N+](=O)[O-]` (stereo unspecified) are 3.86% (inactive) and 1.61%.
The corresponding values for `COc1ccc2cc(-c3[nH]ncc3CNCCn3nc(C)cc3C)ccc2c1` are 16.9% (inactive) and 22%.
On to `Cc1ccc(Nc2nnc(SCc3ccccc3)s2)cc1`, for which the % cells with GFP-LC3 spots is 12.4% (inactive) and the toxicity is -2.65%.
Consider `CCN1C(=O)/C(=c2\s/c(=C3\Sc4ccccc4N3C)c(=O)n2C)N(C)C1=S`, for which the % cells with GFP-LC3 spots was 1.17% (inactive) and the toxicity is 19.3%.
In the same order, the values of `COc1cccc2sc(Nc3nc(C)c(C(C)=O)s3)nc12` are 21.8% (active) and 46.9%.
In the same order, the values of `COc1ccc(OC)c(NC(=O)CN2CCN(C(=O)c3ccco3)CC2)c1` are 0.967% (inactive) and 2.86%.
In the same order, the values of `Cc1ccc(NC(=O)OCCNC(=O)c2ccncc2)cc1` are 5.3% (inactive) and 0.481%.
In the case of `CCN1C(=O)/C(=C\N2CCN(c3cccc(Cl)c3)CC2)SC1=S`, the % cells with GFP-LC3 spots is 4.39% (active) and the toxicity is 13.1%.
Turning to `COc1ccc(CC(=O)NCc2nnc(SCC(=O)Nc3ncc(C)s3)n2C)cc1`, the % cells with GFP-LC3 spots is 3.99% (inactive) and the toxicity is -3.03%.
The corresponding values for `Cc1ccc(S(=O)(=O)N2CCCC2C(=O)OCc2nc3sc(C)c(C)c3c(=O)[nH]2)cc1` (stereo unspecified) are 7.41% (inactive) and 2.2%.
In the same order, the values of `N#Cc1c(-c2ccc(F)cc2)cc(C2CC2)nc1SCC(=O)c1cccs1` are 86.4% (active) and -1.55%.
The corresponding values for `COc1ccccc1C(c1nnnn1CC1CCCO1)N1CCN(c2ccccc2)CC1` (stereo unspecified) are 0.609% (inactive) and -7.4%.
On to `O=C(c1cccc(C(=O)N2CCN(c3ccc(F)cc3)CC2)c1)N1CCN(c2ccc(F)cc2)CC1`, for which the % cells with GFP-LC3 spots is 13% (inactive) and the toxicity came to -26%.
For the molecule `O=C(NCC(=O)N(CC1CCCO1)C(C(=O)NC1CCCCC1)c1ccccc1)c1ccco1` (stereo unspecified), the % cells with GFP-LC3 spots is 0.515% (inactive) and the toxicity was -9.95%.
In the same order, the values of `O=C(CSc1nc(-c2ccco2)cc(C(F)(F)F)n1)NCc1cccs1` are 11.9% (active) and 19.8%.
In the same order, the values of `C/C(Cc1ccccc1)=N\NC(=O)CNC(=O)c1cccc(Br)c1` are 6.35% (inactive) and 7.09%.
In the same order, the values of `CC1(C)CCCC2=C1CC1C(=O)N(c3ccccc3)C(=O)C1C2` (stereo unspecified) are 3.25% (inactive) and 1.28%.
Turning to `O=C1CCCN1CCCNC(=S)Nc1ccc(F)c(Cl)c1`, the % cells with GFP-LC3 spots is 9.25% (inactive) and the toxicity was found to be 10.7%.
The corresponding values for `COc1ccc(OC)c(C(=O)c2ccc(C(=O)N3CCN(Cc4csc(C)n4)CC3)cc2)c1` are 1.64% (inactive) and 6.76%.
As to `COC(=O)C1=C(NC(=O)C(C)(C)C)CCS1`, the % cells with GFP-LC3 spots is 5.79% (inactive) and the toxicity worked out at -3.16%.
The corresponding values for `Cc1nc2ccccc2cc1O` are 1.86% (inactive) and -9.74%.
In the same order, the values of `COc1ccc2c(c1)CCc1c(C(=O)N3CCc4ccccc4C3)noc1-2` are 1.3% (inactive) and 5.85%.
The corresponding values for `COCCNc1nc2nonc2nc1N(C)Cc1ccc(C)cc1` are 1.24% (inactive) and -31.9%.
With `CCOC(=O)C1CCN(C(c2cc3cc(C)cc(C)c3[nH]c2=O)c2nnnn2C2CCCCC2)CC1` (stereo unspecified), the % cells with GFP-LC3 spots is 19.2% (active) and the toxicity came to 24.2%.
`COc1ccc(N=Cc2c(O)[nH]c3ccccc23)cc1OC`: the % cells with GFP-LC3 spots is 20.4% (inactive) and the toxicity was found to be 0.85%.
As for `CCOc1cccc(OCCCOc2cccc3cccnc23)c1`, the % cells with GFP-LC3 spots was 3.63% (inactive) and the toxicity is -4.48%.
The corresponding values for `Cc1c(/C=N/N2C(=O)C3C4C=CC(C4)C3C2=O)c2ccccc2n1C` (stereo unspecified) are 7.41% (inactive) and -40.2%.
The corresponding values for `CCN1C(=O)/C(=C\N2CCOCC2)SC1=S` are 5.71% (inactive) and -3.29%.
As to `COc1ccccc1CNC(=O)Cn1cc2c(n1)CCCC2`, the % cells with GFP-LC3 spots was 15.2% (active) and the toxicity turned out to be 6.76%.
The corresponding values for `Cc1cc(C)cc(NC(=S)NCCCN2CCOCC2)c1` are 12.3% (inactive) and -2.96%.
Consider `CCC1CCc2c(sc(NC(C)=O)c2C#N)C1` (stereo unspecified), for which the % cells with GFP-LC3 spots is 6.62% (inactive) and the toxicity was -8.42%.
The corresponding values for `COc1ccc(NC(=O)C(Br)C(C)C)cc1` (stereo unspecified) are 14.9% (inactive) and 8.32%.
With `COc1cc(OC)c(C(=O)Nc2ccccc2-c2ccccc2)cc1OC`, the % cells with GFP-LC3 spots was 7.38% (inactive) and the toxicity was determined as -2.46%.
The corresponding values for `CC1CCc2sc(C(=O)N/N=C/C3CCCCC3)cc2C1` (stereo unspecified) are 20.3% (active) and -2.28%.
Turning to `O=C(CSc1nc2ccccc2[nH]1)c1cccs1`, the % cells with GFP-LC3 spots was 0.463% (inactive) and the toxicity was 5.37%.
In the same order, the values of `COc1ccccc1C1CC(=O)n2c(nc(-c3ccccc3)c2-c2ccccc2)S1` (stereo unspecified) are 3.32% (inactive) and 1.28%.
The corresponding values for `O=C(Cc1ccccc1)NNS(=O)(=O)c1ccc([N+](=O)[O-])cc1` are 5.31% (inactive) and -4.08%.
The corresponding values for `CCn1c(=O)cc(OCC(=O)NCCCN2CCN(c3cccc(Cl)c3)CC2)c2ccccc21` are 14.4% (active) and 23.1%.
With `Cc1ccc(Nc2cc(C)nc3c(C)ccc([N+](=O)[O-])c23)cc1`, the % cells with GFP-LC3 spots is 9.29% (inactive) and the toxicity amounted to 15.4%.
For `CCN(CC)C(=O)CN(c1cccc([N+](=O)[O-])c1)S(=O)(=O)c1ccccc1`, the % cells with GFP-LC3 spots is 0.147% (inactive) and the toxicity was 2.32%.
In the same order, the values of `N#Cc1ccsc1NC(=O)CN1CCN(S(=O)(=O)c2cc(Cl)ccc2Cl)CC1` are 7.41% (inactive) and 41.3%.
In the same order, the values of `O=c1nc2s/c(=C\c3ccco3)c(=O)n2nc1Cc1ccccc1` are 1.32% (inactive) and -3.5%.
`COc1ccc(Nc2nc(-c3ccccc3)cs2)cc1`: the % cells with GFP-LC3 spots is 11.9% (inactive) and the toxicity was -34.3%.
In the same order, the values of `COc1cccc2cc(S(=O)(=O)c3ccc(C)cc3)/c(=N/NS(=O)(=O)c3ccc(C)cc3)oc12` are 5.62% (inactive) and 3.69%.
In the same order, the values of `CCc1cc(Br)ccc1NC(=O)C1CCCO1` (stereo unspecified) are 2.25% (inactive) and -4.23%.
With `CCc1ccc2c(c1)cc(CN(C(=S)Nc1ccccc1Cl)C1CC1)c1nnnn12`, the % cells with GFP-LC3 spots was 19.7% (active) and the toxicity was 11.8%.
Regarding `Oc1ccc(-c2csc(Nc3cccnc3)n2)cc1`, the % cells with GFP-LC3 spots was 7.75% (inactive) and the toxicity is -0.924%.
Take `CC(=O)N/N=C(\C)c1ccc(Br)cc1Br`: the % cells with GFP-LC3 spots was 20.7% (inactive) and the toxicity came out at 2.43%.
On to `Cc1cc(C(=O)N/N=C/c2ccc(O)c([N+](=O)[O-])c2)c(C)n1-c1ccc(F)cc1`, for which the % cells with GFP-LC3 spots is 6.11% (inactive) and the toxicity was found to be 2.16%.
In the same order, the values of `Cc1ccc2nc(SCc3nnc(-c4ccccc4[N+](=O)[O-])o3)c(C#N)cc2c1` are 85.6% (active) and 21.6%.
